According to PubChem BioAssay (NCATS):
Where “and” joins values, the source holds several entries; their conditions need not be identical. Equal values may be shown once. Inconclusive results are not listed. A call without a number means that no potency is given here. Calls of active or inactive are those of the source. Unless noted, calls follow the shape of the dose curve; as a rule, active = well fitted curve in the direction sought with a large enough effect; inconclusive = small, poorly fitted or top-dose-only effect, or another doubt; inactive = no such curve, though single readings can be large; an effect the other way counts as inactive or inconclusive.

Assays:
[1] = target: Vitamin D3 receptor (Homo sapiens) (UniProt P11473); assay: qHTS assay for small molecule antagonists of vitamin D receptor signaling (AID 588541; calls by dose curve;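 also: receptor activated by calcitriol during compound treatment; series mostly up to about 77 µM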)
Chain of Vitamin D3 receptor (Homo sapiens) (P11473 whole entry, looked up): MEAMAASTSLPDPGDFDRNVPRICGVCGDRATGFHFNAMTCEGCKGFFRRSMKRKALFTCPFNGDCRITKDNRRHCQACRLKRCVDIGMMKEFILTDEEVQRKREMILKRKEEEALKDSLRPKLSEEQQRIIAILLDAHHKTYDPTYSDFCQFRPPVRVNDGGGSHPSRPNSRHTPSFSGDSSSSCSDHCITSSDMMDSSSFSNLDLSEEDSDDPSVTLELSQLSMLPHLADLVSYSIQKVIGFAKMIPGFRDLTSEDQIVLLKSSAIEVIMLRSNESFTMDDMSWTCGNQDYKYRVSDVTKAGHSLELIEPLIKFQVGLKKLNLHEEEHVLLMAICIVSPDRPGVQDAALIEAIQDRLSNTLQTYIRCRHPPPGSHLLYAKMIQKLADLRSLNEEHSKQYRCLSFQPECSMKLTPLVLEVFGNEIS
Outline: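 VDR-UAS-bla HEK293T cells in 2% charcoal-stripped FBS were stimulated with 1-alpha,25-dihydroxyvitamin D3 (3 nM final) plus compound for 16 h at 37 C. The beta-lactamase CCF4 readout was normalized to 50 nM agonist and DMSO, and Hill fits gave IC50.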

[2] = target: Vitamin D3 receptor (Homo sapiens) (UniProt P11473); assay: qHTS assay for small molecule agonists of vitamin D receptor signaling (AID 588543; calls by dose curve)
Outline: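 qHTS in agonist mode: compound titrations stimulate a VDR-driven β-lactamase reporter in HEK293T cells over 16 h at 37 °C. Response normalized to 50 nM 1α,25-dihydroxyvitamin D3 = 100%, DMSO = 0%; Hill fitting gives EC50 and maximal response.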

[3] = qHTS assay for small molecule agonists of retinoid X receptor alpha signaling (AID 588544); conditions: HEK293T RXRa-UAS-bla, beta-lactamase reporter, 18 h; 530 nm emission
[4] = target: Thyroid hormone receptor beta (Homo sapiens) (UniProt P10828); assay: qHTS assay for small molecule agonists of thyroid hormone receptor beta signaling (AID 588545; calls by dose curve)
Chain of Thyroid hormone receptor beta (Homo sapiens) (P10828 whole entry, looked up): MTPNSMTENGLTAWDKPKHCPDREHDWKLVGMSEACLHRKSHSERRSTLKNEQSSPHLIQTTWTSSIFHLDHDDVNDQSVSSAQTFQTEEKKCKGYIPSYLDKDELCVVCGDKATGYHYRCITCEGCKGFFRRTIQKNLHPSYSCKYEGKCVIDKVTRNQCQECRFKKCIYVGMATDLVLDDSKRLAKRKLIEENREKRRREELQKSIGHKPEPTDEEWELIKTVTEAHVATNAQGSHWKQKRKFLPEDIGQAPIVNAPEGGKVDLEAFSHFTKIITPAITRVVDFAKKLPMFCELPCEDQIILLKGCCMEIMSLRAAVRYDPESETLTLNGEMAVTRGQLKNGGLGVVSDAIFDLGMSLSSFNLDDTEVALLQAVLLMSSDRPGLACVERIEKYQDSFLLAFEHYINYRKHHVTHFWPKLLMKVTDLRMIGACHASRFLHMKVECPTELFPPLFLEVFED
Outline: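 Stimulation of a TR-driven beta-lactamase reporter was quantified in GripTite HEK 293 cells. Compound series ran for 18 hrs; curves were normalized to T3 and DMSO controls and fitted to yield EC50.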

[5] = qHTS assay for small molecule antagonists of retinoid X receptor alpha signaling (AID 588546; active = well fitted inhibition curve with a large enough effect in the signal ratio, with a control signal flat, not every such curve was filed as active; the % refers to the signal ratio;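 also: cells stimulated with 9-cis-retinoic acid as agonist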); conditions: HEK293T RXRa-UAS-bla, beta-lactamase ratio, antagonist mode; measured here: W530 green channel, cytotoxicity proxy
Outline: (§1)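 Beta-lactamase reporter inhibition, read as CCF4 fluorescence ratio (ex 405, em 460/530 nm) after 2 h at RT. HEK293T UAS-bla cells, 2500/well, were stimulated with 9-cis-RA at 500 or 100 nM final alongside test compound for 18 h at 37 C.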

[6] = target: Retinoic acid receptor RXR-alpha (Homo sapiens) (UniProt P19793); assay: as above; conditions: HEK293T RXRa-UAS-bla, beta-lactamase ratio, antagonist mode
Chain of Retinoic acid receptor RXR-alpha (Homo sapiens) (P19793 whole entry, looked up): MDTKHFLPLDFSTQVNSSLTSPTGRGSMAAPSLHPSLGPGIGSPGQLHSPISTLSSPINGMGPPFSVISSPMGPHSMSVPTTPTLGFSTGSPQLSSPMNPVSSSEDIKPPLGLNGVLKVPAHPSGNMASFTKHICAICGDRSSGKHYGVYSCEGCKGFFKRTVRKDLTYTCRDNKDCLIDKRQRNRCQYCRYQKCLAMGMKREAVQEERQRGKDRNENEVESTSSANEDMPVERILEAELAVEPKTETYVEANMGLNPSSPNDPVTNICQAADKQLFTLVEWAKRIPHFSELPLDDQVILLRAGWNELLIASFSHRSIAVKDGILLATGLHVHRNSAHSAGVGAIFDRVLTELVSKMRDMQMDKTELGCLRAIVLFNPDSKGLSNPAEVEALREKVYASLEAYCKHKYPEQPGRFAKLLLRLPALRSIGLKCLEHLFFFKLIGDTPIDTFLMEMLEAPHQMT
Outline: as §1

[7] = target: Thyroid hormone receptor beta (Homo sapiens) (UniProt P10828); assay: qHTS assay for small molecule antagonists of thyroid hormone receptor beta signaling (AID 588547; active = well fitted inhibition curve with a large enough effect in the signal ratio, with a control signal flat, not every such curve was filed as active; the % refers to the signal ratio;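 also: cells stimulated with 0.4 nM T3 agonist during compound exposure; series mostly up to about 77 µM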); conditions: TR-UAS-bla HEK293, beta-lactamase ratio, antagonist mode, 18 h
Outline: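 TR-UAS-bla GripTite HEK293 cells in 2% charcoal/dextran FBS medium; compounds 0.59 nM to 92 uM with T3 at 0.4nM final, 18 h at 37 C. Beta-lactamase read by CCF4 fluorescence (460/530 nm); Hill fits gave IC50 and efficacy.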

[8] = qHTS assay for small molecule agonists of the antioxidant response element (ARE) signaling pathway (AID 651741; active = well fitted activation curve with a large enough effect in the signal ratio; the % refers to the signal ratio)
Outline: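 HepG2 ARE-bla cells plated at 2,000 cells/well and incubated 5 h at 37 C/5% CO2 received 23 nL compound in DMSO. After 16 h at 37 C, LiveBLAzer B/G FRET substrate was applied for 2 h at room temperature and fluorescence read.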

[9] = qHTS assay for small molecule activators of the p53 signaling pathway (AID 651743; active = well fitted activation curve with a large enough effect in the signal ratio, not every such curve was filed as active; the % refers to the signal ratio; also: series mostly up to about 92 µM); conditions: HCT-116 p53RE-bla, beta-lactamase FRET ratio, 16 h; activation: stronger effect = higher value
Outline: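 HCT-116 p53RE-bla, 4,000 cells/well; 5 h settle; cpd/DMSO 16 h, 37 C; LiveBLAzer B/G 2 h RT; fluorescence intensity.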

[10] = qHTS assay for small molecule activators of the nuclear factor-kappa B (NF-kB) signaling pathway (AID 651749; active = well fitted activation curve with a large enough effect in the signal ratio; the % refers to the signal ratio; also: series mostly up to about 77 µM); conditions: NF-kB-bla ME-180 cells, beta-lactamase FRET ratio, 16 h; activation: stronger effect = higher value
Outline: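 Incubation lasted 16 hr at 37C in 5% CO2 after 23 nL compound addition to ME-180 NF-kB-bla cells. Activation appears as beta-lactamase-mediated FRET loss.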

[11] = qHTS assay for small molecule disruptors of the mitochondrial membrane potential - 5 hr assay (AID 651755; calls by dose curve; also: nearly all actives have a fitted effect of over 40% in size)
Outline: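 HepG2 cells (2,000/well), attached overnight, exposed to compound 5 hr at 37C, then Mito-MPS dye 30 min. Fluorescence read for monomers (490/535 nm) and aggregates (540/590 nm).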

[12] = target: Tumor necrosis factor (Homo sapiens) (UniProt P01375); assay: qHTS assay to identify small molecules that stimulate Tumor Necrosis Factor-alpha (TNF-alpha) secretion (AID 651757; active = well fitted curve in the direction sought with a large enough effect in the signal ratio; the % refers to the signal ratio)
Chain of Tumor necrosis factor (Homo sapiens) (P01375 whole entry, looked up): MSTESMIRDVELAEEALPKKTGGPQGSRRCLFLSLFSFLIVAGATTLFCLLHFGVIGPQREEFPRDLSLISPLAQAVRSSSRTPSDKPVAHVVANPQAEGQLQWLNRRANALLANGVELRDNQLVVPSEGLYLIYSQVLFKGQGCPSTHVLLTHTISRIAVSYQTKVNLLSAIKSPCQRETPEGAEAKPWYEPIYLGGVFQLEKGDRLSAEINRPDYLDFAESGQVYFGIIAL
Outline: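 THP-1 cells were exposed to compounds for 17 hrs at 37 C, after which secreted TNF-alpha was measured by homogeneous HTRF (TR-FRET) using cryptate- and XL665-labeled anti-TNF-alpha antibodies, read after 3 hr at room temperature.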

[13] = qHTS assay to identify small molecules that stimulate interleukin-8 (IL-8) secretion (AID 651758; active = well fitted activation curve with a large enough effect in the signal ratio; the % refers to the signal ratio)
Outline: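 THP-1 cells (2000/well) exposed to compound 16 h at 37 C; secreted IL-8 then detected by HTRF with cryptate- and XL665-labelled anti-IL-8 antibody pair after 1-3 h at room temperature.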

[14] = target: Peroxisome proliferator-activated receptor alpha (Homo sapiens) (UniProt Q07869); assay: qHTS assay for small molecule agonists of the peroxisome proliferator-activated receptor alpha (PPARalpha) signaling pathway (AID 651778); conditions: PathHunter PPARalpha complementation, chemiluminescence, 6 h; stronger effect = higher value
Chain of Peroxisome proliferator-activated receptor alpha (Homo sapiens) (Q07869 whole entry, looked up, the tested form may be a part): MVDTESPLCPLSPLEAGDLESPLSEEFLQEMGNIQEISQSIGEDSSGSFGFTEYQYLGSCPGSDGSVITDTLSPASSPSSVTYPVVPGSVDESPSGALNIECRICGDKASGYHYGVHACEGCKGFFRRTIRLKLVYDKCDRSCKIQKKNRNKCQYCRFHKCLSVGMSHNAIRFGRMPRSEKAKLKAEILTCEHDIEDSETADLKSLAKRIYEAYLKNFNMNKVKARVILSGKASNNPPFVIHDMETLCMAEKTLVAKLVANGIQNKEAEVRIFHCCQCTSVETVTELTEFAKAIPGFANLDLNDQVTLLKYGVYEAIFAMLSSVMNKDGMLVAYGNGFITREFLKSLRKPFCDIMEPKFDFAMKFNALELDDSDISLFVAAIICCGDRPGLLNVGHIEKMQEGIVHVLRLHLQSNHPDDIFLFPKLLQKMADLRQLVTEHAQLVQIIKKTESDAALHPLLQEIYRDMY
Outline: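 Enzyme-fragment complementation assay in which ligand-bound PPARalpha translocates and forms an active enzyme that generates chemiluminescence. Cells were plated overnight, exposed to compound for 6 hr at 37 C, and then given detection reagent for 60 min at room temperature.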

[15] = qHTS assay for small molecule agonists of the antioxidant response element (ARE) signaling pathway measured by Nrf2-dependant transcriptional activity (AID 720636; active = well fitted curve in the direction sought with a large enough effect in the repeat runs; an effect the other way counts as inactive or inconclusive)
Outline: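 Quantitative HTS format in HepG2 cells stably expressing an ARE-luciferase reporter; 16 hr compound treatment at 37 C, luciferase signal detected with ONE-Glo.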

[16] = qHTS assay for small molecule antagonists of the retinoid-related orphan receptor gamma (ROR-gamma) signaling pathway - cell viability counter screen (AID 720652; active = well fitted curve in the direction sought with a large enough effect in the repeat runs; an effect the other way counts as inactive or inconclusive;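 also: CHO reporter cells with doxycycline-induced ROR-gamma expression; series mostly up to about 92 µM; compound exposure lasted 16 hr before ATP read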)
Outline: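 Counter screen in CHO cells carrying TET-inducible ROR-gamma and an ROR response element-luciferase reporter; cells plated 5 hr, compound pinned, doxycycline added, then 16 hr at 37 C. Viability read as intracellular ATP by CellTiter-Glo luminescence.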

[17] = qHTS assay for small molecule agonists of the antioxidant response element (ARE) signaling pathway measured by Nrf2-dependant transcriptional activity - cell viability counter screen (AID 720653; active = well fitted curve in the direction sought with a large enough effect in the repeat runs; an effect the other way counts as inactive or inconclusive); conditions: ARE-bla HepG2 viability, CellTiter-Glo ATP luminescence, 16 h; stronger effect = lower value
Outline: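 ARE-bla HepG2 cells treated with compounds for 16 h at 37C; this counter screen measures viability as intracellular ATP by CellTiter-Glo luminescence after 30 min at room temperature.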

[18] = qHTS assay for cell viability of HEK293 cells (AID 743288); conditions: ATP luminescence (CellTiter-Glo), 18 h; max response: stronger effect = lower value; also: nearly all actives have a fitted effect of over 50% in size
Outline: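 The Tox21 protocol used parental HEK293 cells treated for 18 h at 37 C with compounds delivered by pintool; ATP-coupled luminescence after 30 min at room temperature gave viability.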

[19] = qHTS assay for cell viability of the p53RE-bla HCT-116 cell line (AID 743292); also: nearly all actives have a fitted effect of over 55% in size
Outline: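 Viability of compound-treated p53RE-bla HCT-116 cells is taken from ATP-dependent luciferase luminescence. Treatment lasts 16 h at 37 C after a 5 h settling period; detection follows 30 min at room temperature.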

[20] = target: Rap guanine nucleotide exchange factor 3 (Homo sapiens) (UniProt O95398); assay: Confirmatory qHTS for antagonist of cAMP-regulated guanine nucleotide exchange factor 3 (EPAC1) (AID 1645880); also: nearly all actives have a fitted effect of over 55% in size
Chain of Rap guanine nucleotide exchange factor 3 (Homo sapiens) (O95398 whole entry, looked up): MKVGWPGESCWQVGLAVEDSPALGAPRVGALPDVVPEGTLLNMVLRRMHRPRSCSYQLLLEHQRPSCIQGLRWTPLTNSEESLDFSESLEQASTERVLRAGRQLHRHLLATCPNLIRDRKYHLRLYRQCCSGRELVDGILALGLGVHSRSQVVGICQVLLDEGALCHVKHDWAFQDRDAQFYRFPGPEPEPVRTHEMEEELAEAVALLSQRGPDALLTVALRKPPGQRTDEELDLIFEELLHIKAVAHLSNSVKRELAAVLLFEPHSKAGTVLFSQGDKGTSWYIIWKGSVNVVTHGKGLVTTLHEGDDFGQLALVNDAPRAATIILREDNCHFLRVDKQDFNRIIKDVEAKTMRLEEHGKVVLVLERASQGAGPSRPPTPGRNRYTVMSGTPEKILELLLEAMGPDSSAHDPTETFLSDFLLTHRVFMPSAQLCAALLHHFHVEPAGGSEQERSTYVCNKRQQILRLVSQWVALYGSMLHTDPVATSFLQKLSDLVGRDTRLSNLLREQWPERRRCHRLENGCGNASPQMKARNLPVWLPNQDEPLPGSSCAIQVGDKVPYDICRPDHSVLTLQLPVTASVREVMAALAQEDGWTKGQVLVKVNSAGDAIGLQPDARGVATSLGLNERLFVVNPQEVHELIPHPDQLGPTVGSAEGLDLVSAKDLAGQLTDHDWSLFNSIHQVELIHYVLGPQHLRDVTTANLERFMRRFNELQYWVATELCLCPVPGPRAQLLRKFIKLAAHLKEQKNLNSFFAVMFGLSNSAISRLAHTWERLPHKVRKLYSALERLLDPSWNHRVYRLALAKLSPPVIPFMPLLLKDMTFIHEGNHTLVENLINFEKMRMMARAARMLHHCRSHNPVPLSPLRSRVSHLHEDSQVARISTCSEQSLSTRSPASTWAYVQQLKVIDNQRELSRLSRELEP
Outline: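 Nucleotide exchange uses 100 nM EPAC1, 250 nM RAP1B-BODIPY-GDP and 50 uM GDP, with compounds in a concentration-titration series. After 5 min at room temperature, fluorescence (480 nm ex/540 nm em) is read every 5 min for 30 min. Data are normalized to control ATA and DMSO.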

[21] = target: Rap guanine nucleotide exchange factor 3 (Homo sapiens) (UniProt O95398); assay: Confirmatory qHTS for agonist of cAMP-regulated guanine nucleotide exchange factor 3 (EPAC1) (AID 1645881);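 also: EPAC1 catalysed release of BODIPY-GDP from Rap1B seen as fluorescence loss; nearly all actives have a fitted effect of over 75% in size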
[22] = target: Rap guanine nucleotide exchange factor 4 (Homo sapiens) (UniProt Q8WZA2); assay: Confirmatory qHTS for agonist of cAMP-regulated guanine nucleotide exchange factor 4 (EPAC2) (AID 1645884);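 also: nucleotide exchange releases bodipy-GDP from Rap1 and this lowers its fluorescence; nearly all actives have a fitted effect of over 65% in size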
Chain of Rap guanine nucleotide exchange factor 4 (Homo sapiens) (Q8WZA2 whole entry, looked up): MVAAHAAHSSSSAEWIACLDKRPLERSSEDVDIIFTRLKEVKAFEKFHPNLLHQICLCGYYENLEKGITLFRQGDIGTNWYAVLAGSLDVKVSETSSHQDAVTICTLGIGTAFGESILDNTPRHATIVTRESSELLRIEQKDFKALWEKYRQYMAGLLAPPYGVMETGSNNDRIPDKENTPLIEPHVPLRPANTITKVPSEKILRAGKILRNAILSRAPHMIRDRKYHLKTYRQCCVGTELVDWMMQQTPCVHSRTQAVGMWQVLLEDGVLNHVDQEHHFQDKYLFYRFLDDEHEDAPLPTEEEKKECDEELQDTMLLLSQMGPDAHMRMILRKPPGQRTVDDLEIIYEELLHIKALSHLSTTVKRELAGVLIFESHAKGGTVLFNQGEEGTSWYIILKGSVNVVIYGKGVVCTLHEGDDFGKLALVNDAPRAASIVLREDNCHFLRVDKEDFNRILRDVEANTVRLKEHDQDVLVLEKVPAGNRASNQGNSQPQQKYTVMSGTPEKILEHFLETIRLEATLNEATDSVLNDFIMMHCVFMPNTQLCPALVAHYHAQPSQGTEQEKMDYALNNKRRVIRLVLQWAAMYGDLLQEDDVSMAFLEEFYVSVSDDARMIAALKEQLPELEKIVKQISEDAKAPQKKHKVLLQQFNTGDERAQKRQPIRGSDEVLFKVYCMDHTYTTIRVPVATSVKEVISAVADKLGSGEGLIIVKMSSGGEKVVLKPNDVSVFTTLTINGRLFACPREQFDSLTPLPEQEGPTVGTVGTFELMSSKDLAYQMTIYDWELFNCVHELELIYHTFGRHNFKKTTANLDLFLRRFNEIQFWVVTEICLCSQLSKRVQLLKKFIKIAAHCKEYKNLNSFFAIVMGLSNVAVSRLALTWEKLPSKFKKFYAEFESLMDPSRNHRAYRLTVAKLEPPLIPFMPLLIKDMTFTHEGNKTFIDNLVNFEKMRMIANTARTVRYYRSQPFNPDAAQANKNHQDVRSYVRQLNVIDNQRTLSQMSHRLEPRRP

[23] = target: Nuclear receptor subfamily 1 group I member 2 (Rattus norvegicus) (UniProt Q9R1A7); assay: qHTS assay for small molecule activators of the rat pregnane X receptor (rPXR) signaling pathway (AID 651751; call rule not given here); conditions: rPXR reporter cells, luciferase (One-Glo), 24 h
Chain of Nuclear receptor subfamily 1 group I member 2 (Rattus norvegicus) (Q9R1A7 whole entry, looked up): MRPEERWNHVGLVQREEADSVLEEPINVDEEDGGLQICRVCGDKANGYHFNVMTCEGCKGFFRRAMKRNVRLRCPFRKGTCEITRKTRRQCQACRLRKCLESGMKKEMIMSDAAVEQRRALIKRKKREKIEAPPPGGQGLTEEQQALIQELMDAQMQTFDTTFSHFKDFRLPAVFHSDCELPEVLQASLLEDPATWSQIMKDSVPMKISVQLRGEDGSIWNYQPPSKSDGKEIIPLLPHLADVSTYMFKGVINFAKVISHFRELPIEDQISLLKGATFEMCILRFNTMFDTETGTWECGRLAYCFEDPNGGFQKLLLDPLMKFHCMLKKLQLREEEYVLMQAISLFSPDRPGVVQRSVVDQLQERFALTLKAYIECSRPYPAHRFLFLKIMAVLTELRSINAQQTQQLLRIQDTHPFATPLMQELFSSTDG

[24] = qHTS assay for small molecule activators of the human pregnane X receptor (PXR) signaling pathway (AID 720659; call rule not given here)

For `CCCCOC(=O)c1ccccc1C(=O)OCCCC`, the outcome [1] was “inactive”, the outcome [2] was “inactive” and the max response [3] was -8.82% and -0.286%. For the same molecule, the outcome [4] was “inactive”, the max response [5] was -3.09% and the max response [6] was -10.9% (inactive). For the same molecule, the activity change % (negative = inhibition) [7] was 17.1% (inactive) and -3.92% (inactive), the Potency [8] was “inactive” and the activation [9] was -2.51% (inactive) and -0.006% (inactive). For the same molecule, the activation [10] was -1.75% (inactive) and -1.98% (inactive), the Potency [11] was “inactive” and the outcome [12] was “inactive”. The Potency [13] was “inactive”, the max response [14] was -1.47% (inactive) and -0.868% (inactive) and the outcome [15] was “inactive”. The Potency [16] was “inactive”, the max response [17] was -12.7% (inactive) and 12.7% (inactive) and the max response [18] was -1.27% (inactive) and -9.6% (inactive). The Potency [19] was “inactive”, the Potency [20] was “inactive” and the Potency [21] was “inactive”. For the same molecule, the Potency [22] was “inactive”, the max response [23] was 4.96% (inactive) and 5.3% (inactive) and the outcome [24] was “inactive”.
